# Assay results reported in paper PMC11006913.
# Tests used:
# Assay in all cases: PBM; 200 nM protein, PBS
# Details in all cases: dsDNA, one strand shown
# VENTX = biological target: T1, VENTX (Homo sapiens, UniProt O95231 78-163, R121Q)
# T1 sequence: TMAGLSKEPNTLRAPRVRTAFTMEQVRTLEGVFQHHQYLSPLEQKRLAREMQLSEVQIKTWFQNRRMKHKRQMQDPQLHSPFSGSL
# HOXA4 [1] = biological target: HOXA4 (Homo sapiens, UniProt Q00056 201-287, W262R)
# HOXA7 [2] = biological target: HOXA7 (Homo sapiens, UniProt P31268 116-202)
# HOXA7 (Homo sapiens, UniProt P31268 116-202), sequence (P31268 116-202): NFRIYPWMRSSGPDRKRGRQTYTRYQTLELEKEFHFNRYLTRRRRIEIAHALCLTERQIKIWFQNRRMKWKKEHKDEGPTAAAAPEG
# ALX4 [3] = biological target: ALX4 (Homo sapiens, UniProt Q9H161 200-286)
# ALX4 (Homo sapiens, UniProt Q9H161 200-286), sequence (Q9H161 200-286): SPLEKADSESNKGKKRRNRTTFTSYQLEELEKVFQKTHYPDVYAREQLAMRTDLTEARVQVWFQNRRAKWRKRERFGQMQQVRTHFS
# PRRX1 [4] = biological target: PRRX1 (Homo sapiens, UniProt P54821 80-166, F113S)
# PRRX1 (Homo sapiens, UniProt P54821 80-166, F113S), sequence (P54821 80-166 F113S): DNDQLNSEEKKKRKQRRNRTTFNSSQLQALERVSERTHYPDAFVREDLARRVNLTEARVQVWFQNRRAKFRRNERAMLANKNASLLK
# HOXB6 [5] = biological target: HOXB6 (Homo sapiens, UniProt P17509 132-218, K202E)
# HOXB6 (Homo sapiens, UniProt P17509 132-218, K202E), sequence (P17509 132-218 K202E): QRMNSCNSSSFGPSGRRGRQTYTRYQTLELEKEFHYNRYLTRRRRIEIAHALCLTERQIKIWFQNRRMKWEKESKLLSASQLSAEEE
# ALX4 [6] = biological target: ALX4 (Homo sapiens, UniProt Q9H161 200-286, Q225E)
# ALX4 (Homo sapiens, UniProt Q9H161 200-286, Q225E), sequence (Q9H161 200-286 Q225E): as the sequence (Q9H161 200-286) above, with Q26E counted along it
# HOXA2 = HOXA2 (Homo sapiens, UniProt O43364 129-215, R185T)
# HOXA2, sequence (O43364 129-215 R185T): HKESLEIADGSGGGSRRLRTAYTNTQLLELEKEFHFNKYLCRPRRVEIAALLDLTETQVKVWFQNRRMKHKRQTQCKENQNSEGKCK
# HOXA4 [7] = biological target: HOXA4 (Homo sapiens, UniProt Q00056 201-287, R217L)
# HOXA4 (Homo sapiens, UniProt Q00056 201-287, R217L), sequence (Q00056 201-287 R217L): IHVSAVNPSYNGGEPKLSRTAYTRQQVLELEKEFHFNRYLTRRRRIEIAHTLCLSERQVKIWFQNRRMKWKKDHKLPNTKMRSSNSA
# MSX2 [8] = biological target: MSX2 (Homo sapiens, UniProt P35548 130-214, R199I)
# MSX2 (Homo sapiens, UniProt P35548 130-214, R199I), sequence (P35548 130-214 R199I): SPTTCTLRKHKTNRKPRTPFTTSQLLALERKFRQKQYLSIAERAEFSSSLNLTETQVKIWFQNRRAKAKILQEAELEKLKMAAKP
# HOXA4 [9] = biological target: HOXA4 (Homo sapiens, UniProt Q00056 201-287)
# HOXA4 (Homo sapiens, UniProt Q00056 201-287), sequence (Q00056 201-287): as the sequence (Q00056 201-287 R217L) above, with L17R counted along it
# MSX2 [10] = biological target: MSX2 (Homo sapiens, UniProt P35548 130-214)
# MSX2 (Homo sapiens, UniProt P35548 130-214), sequence (P35548 130-214): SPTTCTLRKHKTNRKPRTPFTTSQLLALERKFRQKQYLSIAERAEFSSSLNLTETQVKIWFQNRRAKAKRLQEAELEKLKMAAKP
# VAX1 [11] = biological target: VAX1 (Homo sapiens, UniProt Q5SQQ9 86-172)
# VAX1 (Homo sapiens, UniProt Q5SQQ9 86-172), sequence (Q5SQQ9 86-172): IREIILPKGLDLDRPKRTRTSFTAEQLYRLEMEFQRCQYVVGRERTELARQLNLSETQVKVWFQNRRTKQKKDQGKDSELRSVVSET
# MSX2 [12] = biological target: MSX2 (Homo sapiens, UniProt P35548 130-214, F161Y)
# MSX2 (Homo sapiens, UniProt P35548 130-214, F161Y), sequence (P35548 130-214 F161Y): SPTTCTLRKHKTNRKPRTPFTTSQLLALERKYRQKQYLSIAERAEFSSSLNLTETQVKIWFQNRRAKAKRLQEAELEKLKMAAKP
# VAX1 [13] = biological target: VAX1 (Homo sapiens, UniProt Q5SQQ9 86-172, T142I)
# VAX1 (Homo sapiens, UniProt Q5SQQ9 86-172, T142I), sequence (Q5SQQ9 86-172 T142I): as the sequence (Q5SQQ9 86-172) above, with T57I counted along it
# HOXA7 [14] = biological target: HOXA7 (Homo sapiens, UniProt P31268 116-202, W177C)
# HOXA7 (Homo sapiens, UniProt P31268 116-202, W177C), sequence (P31268 116-202 W177C): as the sequence (P31268 116-202) above, with W62C counted along it
# HOXA4 [15] = biological target: HOXA4 (Homo sapiens, UniProt Q00056 201-287, W262F)
# HOXA4 (Homo sapiens, UniProt Q00056 201-287, W262F), sequence (Q00056 201-287 W262F): as the sequence (Q00056 201-287 R217L) above, with L17R, W62F counted along it
# PRRX1 [16] = biological target: PRRX1 (Homo sapiens, UniProt P54821 80-166)
# PRRX1 (Homo sapiens, UniProt P54821 80-166), sequence (P54821 80-166): as the sequence (P54821 80-166 F113S) above, with S34F counted along it
# VAX1 [17] = biological target: VAX1 (Homo sapiens, UniProt Q5SQQ9 86-172, K157R)
# VAX1 (Homo sapiens, UniProt Q5SQQ9 86-172, K157R), sequence (Q5SQQ9 86-172 K157R): as the sequence (Q5SQQ9 86-172) above, with K72R counted along it
# HOXB6 [18] = biological target: HOXB6 (Homo sapiens, UniProt P17509 132-218)
# HOXB6 (Homo sapiens, UniProt P17509 132-218), sequence (P17509 132-218): as the sequence (P17509 132-218 K202E) above, with E71K counted along it
# HOXA4 (Homo sapiens, UniProt Q00056 201-287, W262R), sequence (Q00056 201-287 W262R): as the sequence (Q00056 201-287 R217L) above, with L17R, W62R counted along it
Sequence,binding signal (VENTX),binding signal (HOXA4 [1]),binding signal (HOXA7 [2]),binding signal (ALX4 [3]),binding signal (PRRX1 [4]),binding signal (HOXB6 [5]),binding signal (ALX4 [6]),binding signal (HOXA2),binding signal (HOXA4 [7]),binding signal (MSX2 [8]),binding signal (HOXA4 [9]),binding signal (MSX2 [10]),binding signal (VAX1 [11]),binding signal (MSX2 [12]),binding signal (VAX1 [13]),binding signal (HOXA7 [14]),binding signal (HOXA4 [15]),binding signal (PRRX1 [16]),binding signal (VAX1 [17]),binding signal (HOXB6 [18])
GTAATTAA,"12.4 upbm affinity estimate (log intensity, higher = more binding, comparable within an allelic series)","10.9 upbm affinity estimate (log intensity, higher = more binding, comparable within an allelic series)","12.5 upbm affinity estimate (log intensity, higher = more binding, comparable within an allelic series)","14.4 upbm affinity estimate (log intensity, higher = more binding, comparable within an allelic series)","11.8 upbm affinity estimate (log intensity, higher = more binding, comparable within an allelic series)","10.3 upbm affinity estimate (log intensity, higher = more binding, comparable within an allelic series)","14 upbm affinity estimate (log intensity, higher = more binding, comparable within an allelic series)","13.9 upbm affinity estimate (log intensity, higher = more binding, comparable within an allelic series)","13.3 upbm affinity estimate (log intensity, higher = more binding, comparable within an allelic series)","13.2 upbm affinity estimate (log intensity, higher = more binding, comparable within an allelic series)","14.3 upbm affinity estimate (log intensity, higher = more binding, comparable within an allelic series)","14.1 upbm affinity estimate (log intensity, higher = more binding, comparable within an allelic series)","13.8 upbm affinity estimate (log intensity, higher = more binding, comparable within an allelic series)","13.7 upbm affinity estimate (log intensity, higher = more binding, comparable within an allelic series)","13.9 upbm affinity estimate (log intensity, higher = more binding, comparable within an allelic series)","9.01 upbm affinity estimate (log intensity, higher = more binding, comparable within an allelic series)","12.9 upbm affinity estimate (log intensity, higher = more binding, comparable within an allelic series)","13.6 upbm affinity estimate (log intensity, higher = more binding, comparable within an allelic series)","13.9 upbm affinity estimate (log intensity, higher = more binding, comparable within an allelic series)","12.9 upbm affinity estimate (log intensity, higher = more binding, comparable within an allelic series)"
TAATTACA,"12.2 upbm affinity estimate (log intensity, higher = more binding, comparable within an allelic series)","10.8 upbm affinity estimate (log intensity, higher = more binding, comparable within an allelic series)","12.1 upbm affinity estimate (log intensity, higher = more binding, comparable within an allelic series)","14.2 upbm affinity estimate (log intensity, higher = more binding, comparable within an allelic series)","11.6 upbm affinity estimate (log intensity, higher = more binding, comparable within an allelic series)","10.2 upbm affinity estimate (log intensity, higher = more binding, comparable within an allelic series)","13.5 upbm affinity estimate (log intensity, higher = more binding, comparable within an allelic series)","13.9 upbm affinity estimate (log intensity, higher = more binding, comparable within an allelic series)","12.9 upbm affinity estimate (log intensity, higher = more binding, comparable within an allelic series)","13.1 upbm affinity estimate (log intensity, higher = more binding, comparable within an allelic series)","14.2 upbm affinity estimate (log intensity, higher = more binding, comparable within an allelic series)","14.1 upbm affinity estimate (log intensity, higher = more binding, comparable within an allelic series)","13.6 upbm affinity estimate (log intensity, higher = more binding, comparable within an allelic series)","13.7 upbm affinity estimate (log intensity, higher = more binding, comparable within an allelic series)","13.6 upbm affinity estimate (log intensity, higher = more binding, comparable within an allelic series)","8.98 upbm affinity estimate (log intensity, higher = more binding, comparable within an allelic series)","12.3 upbm affinity estimate (log intensity, higher = more binding, comparable within an allelic series)","13.5 upbm affinity estimate (log intensity, higher = more binding, comparable within an allelic series)","13.6 upbm affinity estimate (log intensity, higher = more binding, comparable within an allelic series)","12.5 upbm affinity estimate (log intensity, higher = more binding, comparable within an allelic series)"
AGTAATTA,"12.5 upbm affinity estimate (log intensity, higher = more binding, comparable within an allelic series)","10.9 upbm affinity estimate (log intensity, higher = more binding, comparable within an allelic series)","12.3 upbm affinity estimate (log intensity, higher = more binding, comparable within an allelic series)","14.3 upbm affinity estimate (log intensity, higher = more binding, comparable within an allelic series)","11.7 upbm affinity estimate (log intensity, higher = more binding, comparable within an allelic series)","10.3 upbm affinity estimate (log intensity, higher = more binding, comparable within an allelic series)","13.8 upbm affinity estimate (log intensity, higher = more binding, comparable within an allelic series)","13.9 upbm affinity estimate (log intensity, higher = more binding, comparable within an allelic series)","13.1 upbm affinity estimate (log intensity, higher = more binding, comparable within an allelic series)","13.4 upbm affinity estimate (log intensity, higher = more binding, comparable within an allelic series)","14.3 upbm affinity estimate (log intensity, higher = more binding, comparable within an allelic series)","14.2 upbm affinity estimate (log intensity, higher = more binding, comparable within an allelic series)","13.8 upbm affinity estimate (log intensity, higher = more binding, comparable within an allelic series)","13.9 upbm affinity estimate (log intensity, higher = more binding, comparable within an allelic series)","13.9 upbm affinity estimate (log intensity, higher = more binding, comparable within an allelic series)","8.88 upbm affinity estimate (log intensity, higher = more binding, comparable within an allelic series)","12.6 upbm affinity estimate (log intensity, higher = more binding, comparable within an allelic series)","13.6 upbm affinity estimate (log intensity, higher = more binding, comparable within an allelic series)","13.9 upbm affinity estimate (log intensity, higher = more binding, comparable within an allelic series)","12.7 upbm affinity estimate (log intensity, higher = more binding, comparable within an allelic series)"
CGTAATTA,"12.2 upbm affinity estimate (log intensity, higher = more binding, comparable within an allelic series)","10.7 upbm affinity estimate (log intensity, higher = more binding, comparable within an allelic series)","12 upbm affinity estimate (log intensity, higher = more binding, comparable within an allelic series)","14.2 upbm affinity estimate (log intensity, higher = more binding, comparable within an allelic series)","11.5 upbm affinity estimate (log intensity, higher = more binding, comparable within an allelic series)","10.2 upbm affinity estimate (log intensity, higher = more binding, comparable within an allelic series)","13.5 upbm affinity estimate (log intensity, higher = more binding, comparable within an allelic series)","13.9 upbm affinity estimate (log intensity, higher = more binding, comparable within an allelic series)","12.7 upbm affinity estimate (log intensity, higher = more binding, comparable within an allelic series)","12.9 upbm affinity estimate (log intensity, higher = more binding, comparable within an allelic series)","14.2 upbm affinity estimate (log intensity, higher = more binding, comparable within an allelic series)","14 upbm affinity estimate (log intensity, higher = more binding, comparable within an allelic series)","13.6 upbm affinity estimate (log intensity, higher = more binding, comparable within an allelic series)","13.6 upbm affinity estimate (log intensity, higher = more binding, comparable within an allelic series)","13.6 upbm affinity estimate (log intensity, higher = more binding, comparable within an allelic series)","8.91 upbm affinity estimate (log intensity, higher = more binding, comparable within an allelic series)","12.3 upbm affinity estimate (log intensity, higher = more binding, comparable within an allelic series)","13.5 upbm affinity estimate (log intensity, higher = more binding, comparable within an allelic series)","13.7 upbm affinity estimate (log intensity, higher = more binding, comparable within an allelic series)","12.4 upbm affinity estimate (log intensity, higher = more binding, comparable within an allelic series)"
ATTAATTA,"12.8 upbm affinity estimate (log intensity, higher = more binding, comparable within an allelic series)","11.1 upbm affinity estimate (log intensity, higher = more binding, comparable within an allelic series)","12.6 upbm affinity estimate (log intensity, higher = more binding, comparable within an allelic series)","14.7 upbm affinity estimate (log intensity, higher = more binding, comparable within an allelic series)","12.2 upbm affinity estimate (log intensity, higher = more binding, comparable within an allelic series)","10.4 upbm affinity estimate (log intensity, higher = more binding, comparable within an allelic series)","14.6 upbm affinity estimate (log intensity, higher = more binding, comparable within an allelic series)","14 upbm affinity estimate (log intensity, higher = more binding, comparable within an allelic series)","13.4 upbm affinity estimate (log intensity, higher = more binding, comparable within an allelic series)","13.4 upbm affinity estimate (log intensity, higher = more binding, comparable within an allelic series)","14.4 upbm affinity estimate (log intensity, higher = more binding, comparable within an allelic series)","14.2 upbm affinity estimate (log intensity, higher = more binding, comparable within an allelic series)","13.8 upbm affinity estimate (log intensity, higher = more binding, comparable within an allelic series)","13.8 upbm affinity estimate (log intensity, higher = more binding, comparable within an allelic series)","13.9 upbm affinity estimate (log intensity, higher = more binding, comparable within an allelic series)","9.01 upbm affinity estimate (log intensity, higher = more binding, comparable within an allelic series)","13.1 upbm affinity estimate (log intensity, higher = more binding, comparable within an allelic series)","13.8 upbm affinity estimate (log intensity, higher = more binding, comparable within an allelic series)","13.8 upbm affinity estimate (log intensity, higher = more binding, comparable within an allelic series)","12.8 upbm affinity estimate (log intensity, higher = more binding, comparable within an allelic series)"
AATAATTA,"12 upbm affinity estimate (log intensity, higher = more binding, comparable within an allelic series)","10.9 upbm affinity estimate (log intensity, higher = more binding, comparable within an allelic series)","11.9 upbm affinity estimate (log intensity, higher = more binding, comparable within an allelic series)","14.2 upbm affinity estimate (log intensity, higher = more binding, comparable within an allelic series)","11.7 upbm affinity estimate (log intensity, higher = more binding, comparable within an allelic series)","10.2 upbm affinity estimate (log intensity, higher = more binding, comparable within an allelic series)","13.7 upbm affinity estimate (log intensity, higher = more binding, comparable within an allelic series)","13.5 upbm affinity estimate (log intensity, higher = more binding, comparable within an allelic series)","12.7 upbm affinity estimate (log intensity, higher = more binding, comparable within an allelic series)","13.1 upbm affinity estimate (log intensity, higher = more binding, comparable within an allelic series)","14.2 upbm affinity estimate (log intensity, higher = more binding, comparable within an allelic series)","14 upbm affinity estimate (log intensity, higher = more binding, comparable within an allelic series)","13.3 upbm affinity estimate (log intensity, higher = more binding, comparable within an allelic series)","13.6 upbm affinity estimate (log intensity, higher = more binding, comparable within an allelic series)","13.4 upbm affinity estimate (log intensity, higher = more binding, comparable within an allelic series)","9.07 upbm affinity estimate (log intensity, higher = more binding, comparable within an allelic series)","12.2 upbm affinity estimate (log intensity, higher = more binding, comparable within an allelic series)","13.5 upbm affinity estimate (log intensity, higher = more binding, comparable within an allelic series)","13.4 upbm affinity estimate (log intensity, higher = more binding, comparable within an allelic series)","12.3 upbm affinity estimate (log intensity, higher = more binding, comparable within an allelic series)"
GGTAATTA,"12.6 upbm affinity estimate (log intensity, higher = more binding, comparable within an allelic series)","10.9 upbm affinity estimate (log intensity, higher = more binding, comparable within an allelic series)","12.6 upbm affinity estimate (log intensity, higher = more binding, comparable within an allelic series)","14.4 upbm affinity estimate (log intensity, higher = more binding, comparable within an allelic series)","11.6 upbm affinity estimate (log intensity, higher = more binding, comparable within an allelic series)","10.4 upbm affinity estimate (log intensity, higher = more binding, comparable within an allelic series)","13.9 upbm affinity estimate (log intensity, higher = more binding, comparable within an allelic series)","14.1 upbm affinity estimate (log intensity, higher = more binding, comparable within an allelic series)","13.2 upbm affinity estimate (log intensity, higher = more binding, comparable within an allelic series)","13.3 upbm affinity estimate (log intensity, higher = more binding, comparable within an allelic series)","14.3 upbm affinity estimate (log intensity, higher = more binding, comparable within an allelic series)","14.2 upbm affinity estimate (log intensity, higher = more binding, comparable within an allelic series)","14.1 upbm affinity estimate (log intensity, higher = more binding, comparable within an allelic series)","13.8 upbm affinity estimate (log intensity, higher = more binding, comparable within an allelic series)","14.1 upbm affinity estimate (log intensity, higher = more binding, comparable within an allelic series)","9.03 upbm affinity estimate (log intensity, higher = more binding, comparable within an allelic series)","12.8 upbm affinity estimate (log intensity, higher = more binding, comparable within an allelic series)","13.5 upbm affinity estimate (log intensity, higher = more binding, comparable within an allelic series)","14.2 upbm affinity estimate (log intensity, higher = more binding, comparable within an allelic series)","12.9 upbm affinity estimate (log intensity, higher = more binding, comparable within an allelic series)"
